# Structures can show the parent of a compound that is named as a salt. ± gives the standard deviation of the averaged measurements.
# Molecular target: IKZF1 (dCK*-IKZF1 fusion in HEK293FT) (UniProt Q13422)
# Assay: inhibition of IKZF1 HTRF signal (DMSO = 0%, pomalidomide 10 uM = 100%); higher = lower IKZF1 protein level
# Settings: compound concentration: 5 uM, overnight (~20 h)
# Method in brief: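 Compound was tested at 5 μM in single wells on HEK293FT cells (2000/well, 384-well) stably carrying an IKZF1 fusion, overnight at 37 °C. Total IKZF1 was measured in lysates with a commercial HTRF antibody kit as the background-subtracted 665/620 nm time-resolved FRET ratio. The reported figure is percent inhibition of IKZF1 signal, scaled per plate between vehicle and a reference degrader. The vehicle anchor was 0% and the degrader anchor 100%.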
# Chain of IKZF1 (dCK*-IKZF1 fusion in HEK293FT) (Q13422 whole entry, looked up, the tested form may be a part): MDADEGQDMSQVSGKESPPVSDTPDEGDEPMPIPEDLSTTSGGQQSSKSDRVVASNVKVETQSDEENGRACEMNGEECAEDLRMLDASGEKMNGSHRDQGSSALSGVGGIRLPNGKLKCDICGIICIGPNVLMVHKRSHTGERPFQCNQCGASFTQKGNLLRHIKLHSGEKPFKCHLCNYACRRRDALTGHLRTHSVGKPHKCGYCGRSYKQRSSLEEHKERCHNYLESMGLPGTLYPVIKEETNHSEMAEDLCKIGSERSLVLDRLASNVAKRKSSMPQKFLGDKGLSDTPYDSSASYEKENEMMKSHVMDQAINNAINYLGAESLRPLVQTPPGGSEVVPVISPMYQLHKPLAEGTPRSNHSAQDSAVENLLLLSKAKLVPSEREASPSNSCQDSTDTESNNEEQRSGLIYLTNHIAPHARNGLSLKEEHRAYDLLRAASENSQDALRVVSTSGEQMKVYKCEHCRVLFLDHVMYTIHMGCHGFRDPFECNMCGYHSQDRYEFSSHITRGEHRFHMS
row,SMILES,inhibition of IKZF1 HTRF signal
1,Cc1ncsc1-c1ccc(CNC(=O)[C@@H]2C[C@@H](O)CN2C(=O)[C@@H](NC(=O)COCCOCCOc2ccc(-c3ccc4ncnc(Nc5ccc(OCc6cccc(F)c6)c(Cl)c5)c4c3)cc2)C(C)(C)C)cc1,6.76%
2,COc1cc(N2CCN(CCOCCOCCNC(=O)CNc3cccc4c3C(=O)N(C3CCC(=O)NC3=O)C4=O)CC2)ccc1Nc1ncc(Cl)c(Nc2ccccc2S(=O)(=O)C(C)C)n1 (stereo not drawn),34.1%
3,OC1(c2ccc(Cl)c(C(F)(F)F)c2)CCN(CCCC(c2ccc(F)cc2)c2ccc(F)cc2)CC1,-28.8%
4,CCCCCNC(=N)N/N=C/c1c[nH]c2ccc(OC)cc12,-1.99%
5,COc1ccc(Cl)cc1C(=O)NCCc1ccc(S(=O)(=O)NC(=O)NC2CCCCC2)cc1,-51.9%
6,CCc1c2c(nc3ccc(OC(=O)N4CCC(N5CCCCC5)CC4)cc13)-c1cc3c(c(=O)n1C2)COC(=O)[C@]3(O)CC [irinotecan],41.6%
7,COC1=C(OC)C(=O)C(CCCCCCCCCCO)=C(C)C1=O,41.8%
8,COc1cc(N2CCC(N3CCN(C(=O)CNc4cccc5c4C(=O)N(C4CCC(=O)NC4=O)C5=O)CC3)CC2)ccc1Nc1ncc(Cl)c(Nc2ccccc2P(C)(C)=O)n1 (stereo not drawn),111%
9,CN(C)CCOC1=Cc2ccccc2Sc2ccc(Cl)cc21 [zotepine],-37.7%
10,Cc1ccc(S(=O)(=O)N/N=C/c2cc(Br)ccc2O)cc1,26 ± 7.3%
11,CC1(S(=O)(=O)[O-])CC(=O)c2ccccc2C1=O (stereo not drawn) [menadione-bisulfite],9.55%
12,CC1(C)CCC2=C(O1)c1ccccc1C(=O)C2=O,-30%
13,COc1ccc(NS(=O)(=O)c2ccc(N=Nc3ccc(O)c(C(=O)O)c3)cc2)nn1 [salazodine],-2.92%
14,CN1CCN(c2ncc(-c3cc(Cl)cc(Cl)c3Cl)c(N)n2)CC1 [sipatrigine],11.5%
15,CC(C)(C)c1cc(O)c(C(C)(C)C)cc1O,-31.7%
16,CN(C)CCC=C1c2ccccc2CCc2ccccc21 [Amitriptyline HCl],22.6%
17,O=C(Nc1ccc(S(=O)(=O)Nc2ccccc2Cl)c(Cl)c1)c1ccccn1,25.4%
18,C[n+]1c2cc(N)ccc2cc2ccc(N)cc21.Nc1ccc2cc3ccc(N)cc3nc2c1 [Acriflavine hydrochloride],6.76%
19,Oc1cc2c(cc1O)[C@@H]1c3ccc(O)c(O)c3OC[C@]1(O)C2 [Hematoxylin (Hydroxybrazilin)],-6.3%
20,c1cc2c(cc1C1CCCCC1)c1c3n2CCNC3CCC1 (stereo not drawn) [tetrindole],-27.2%

row,SMILES,inhibition of IKZF1 HTRF signal
1,C[n+]1c2cc(N)ccc2cc2ccc(N)cc21,69.3%
2,O=C1Nc2ccc(Cl)cc2[C@@](C#CC2CC2)(C(F)(F)F)O1 [Efavirenz],0.88%
3,COc1cccc2c(O)c3c(O)c4c(c(O)c3c(O)c12)=C(O[C@H]1C[C@H](N)[C@H](O)[C@H](C)O1)C[C@](O)(C(=O)CO)C=4 [Doxorubicin HCl],40.1%
4,Cc1ncsc1-c1ccc(CNC(=O)[C@@H]2C[C@@H](O)CN2C(=O)[C@@H](NC(=O)COCCCCOc2ccc(-c3ccc(N4C(=S)N(c5ccc(C#N)c(C(F)(F)F)c5)C(=O)C4(C)C)cc3)cc2)C(C)(C)C)cc1,21.2%
5,CC(C)CCN1c2nc(Nc3cc(F)c(O)c(F)c3)ncc2N(C)C(=O)C1C (stereo not drawn),-50.7%
6,CCCCCCCCCCCC1=C(O)C(=O)C=C(O)C1=O [embelin],-30.8%
7,Nc1ccc(S(=O)(=O)Nc2ncccn2)cc1,-27.2%
8,C=C1/C(=C/C=C2\CCC[C@]3(C)[C@@H]([C@H](C)/C=C/[C@@H](C)C(C)C)CC[C@@H]23)C[C@@H](O)C[C@@H]1O [Doxercalciferol (Hectorol)],-23%
9,Cc1nc(-c2cccnc2)sc1C(=O)Nc1ccccc1-c1cn2c(CN3CCOCC3)csc2n1,6.43%
10,C=C1C(=O)O[C@@H]2[C@H]3O[C@]3(C)CC/C=C(\C)CC[C@@H]12 [parthenolide-(alternate-stereo)],-27.7%
11,O=C1Nc2ccc(I)cc2/C1=C/c1cc(Br)c(O)c(Br)c1,-34.2%
12,CC(C)n1nc(-c2ccc3oc(N)nc3c2)c2c(N)ncnc21,83.3%
13,Oc1cc(O)c2cc(O)c(-c3cc(O)c(O)c(O)c3)[o+]c2c1 [delphinidin],43.4%
14,COc1ncnc(NS(=O)(=O)c2ccc(N)cc2)c1OC,-56.1%
15,O=C(N/N=C/c1ccccc1O)c1ccccc1O,-40.4%
16,C=C(NNC(=S)NNC(=S)Nc1ccccc1Cl)c1ccccn1,0.77%
17,O=S(=O)(O)CCSSCCS(=O)(=O)O,-1.7%
18,CC(C)[C@@H]1CC[C@@H](C)C[C@@H]1P(=O)(c1ccccc1)c1ccccc1,-20.4%
19,O=C1Nc2cc(Br)ccc2/C1=C1/Nc2ccccc2/C1=N\O [3-inhibitor],-34.6%

# Tested on: HEK293FT dCK*-only
# Assay: relative growth in counter assay (no AraC = 100%, AraC + DMSO = 0%); higher = more growth rescue independent of IKZF1
# Settings: compound concentration: 5 uM; AraC concentration: 0.3 uM; overnight pretreatment + 4 days AraC
# Method in brief: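 For this counter assay, relative growth was normalised on each plate to two kinds of reference wells. HEK293FT cells expressing only an engineered kinase construct (300/well, 384-well) were treated with 5 μM compound 2 h after seeding, then after overnight at 37 °C with a nucleoside suicide substrate at 0.3 μM plus medium for 4 days. On day 5, Hoechst 33342-stained nuclei were counted by imaging, taking wells without suicide substrate as 100% and substrate plus vehicle as 0%.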
row,SMILES,relative growth in counter assay
1,Cc1ncsc1-c1ccc(CNC(=O)[C@@H]2C[C@@H](O)CN2C(=O)[C@@H](NC(=O)COCCOCCOc2ccc(-c3ccc4ncnc(Nc5ccc(OCc6cccc(F)c6)c(Cl)c5)c4c3)cc2)C(C)(C)C)cc1,49.6%
2,COc1cc(N2CCN(CCOCCOCCNC(=O)CNc3cccc4c3C(=O)N(C3CCC(=O)NC3=O)C4=O)CC2)ccc1Nc1ncc(Cl)c(Nc2ccccc2S(=O)(=O)C(C)C)n1 (stereo not drawn),-27.8%
3,OC1(c2ccc(Cl)c(C(F)(F)F)c2)CCN(CCCC(c2ccc(F)cc2)c2ccc(F)cc2)CC1,-26%
4,CCCCCNC(=N)N/N=C/c1c[nH]c2ccc(OC)cc12,-5.1%
5,COc1ccc(Cl)cc1C(=O)NCCc1ccc(S(=O)(=O)NC(=O)NC2CCCCC2)cc1,-0.06%
6,CCc1c2c(nc3ccc(OC(=O)N4CCC(N5CCCCC5)CC4)cc13)-c1cc3c(c(=O)n1C2)COC(=O)[C@]3(O)CC [irinotecan],-35.4%
7,COC1=C(OC)C(=O)C(CCCCCCCCCCO)=C(C)C1=O,-5.9%
8,COc1cc(N2CCC(N3CCN(C(=O)CNc4cccc5c4C(=O)N(C4CCC(=O)NC4=O)C5=O)CC3)CC2)ccc1Nc1ncc(Cl)c(Nc2ccccc2P(C)(C)=O)n1 (stereo not drawn),-29.6%
9,CN(C)CCOC1=Cc2ccccc2Sc2ccc(Cl)cc21 [zotepine],2.78%
10,Cc1ccc(S(=O)(=O)N/N=C/c2cc(Br)ccc2O)cc1,-14 ± 4.4%
11,CC1(S(=O)(=O)[O-])CC(=O)c2ccccc2C1=O (stereo not drawn) [menadione-bisulfite],-12.2%
12,CC1(C)CCC2=C(O1)c1ccccc1C(=O)C2=O,-24.5%
13,COc1ccc(NS(=O)(=O)c2ccc(N=Nc3ccc(O)c(C(=O)O)c3)cc2)nn1 [salazodine],6.32%
14,CN1CCN(c2ncc(-c3cc(Cl)cc(Cl)c3Cl)c(N)n2)CC1 [sipatrigine],5.22%
15,CC(C)(C)c1cc(O)c(C(C)(C)C)cc1O,-0.82%
16,CN(C)CCC=C1c2ccccc2CCc2ccccc21 [Amitriptyline HCl],6.15%
17,O=C(Nc1ccc(S(=O)(=O)Nc2ccccc2Cl)c(Cl)c1)c1ccccn1,1.67%
18,C[n+]1c2cc(N)ccc2cc2ccc(N)cc21.Nc1ccc2cc3ccc(N)cc3nc2c1 [Acriflavine hydrochloride],-35.7%
19,Oc1cc2c(cc1O)[C@@H]1c3ccc(O)c(O)c3OC[C@]1(O)C2 [Hematoxylin (Hydroxybrazilin)],-6.89%
20,c1cc2c(cc1C1CCCCC1)c1c3n2CCNC3CCC1 (stereo not drawn) [tetrindole],-33%

row,SMILES,relative growth in counter assay
1,C[n+]1c2cc(N)ccc2cc2ccc(N)cc21,-34.9%
2,O=C1Nc2ccc(Cl)cc2[C@@](C#CC2CC2)(C(F)(F)F)O1 [Efavirenz],-1.3%
3,COc1cccc2c(O)c3c(O)c4c(c(O)c3c(O)c12)=C(O[C@H]1C[C@H](N)[C@H](O)[C@H](C)O1)C[C@](O)(C(=O)CO)C=4 [Doxorubicin HCl],-34.4%
4,Cc1ncsc1-c1ccc(CNC(=O)[C@@H]2C[C@@H](O)CN2C(=O)[C@@H](NC(=O)COCCCCOc2ccc(-c3ccc(N4C(=S)N(c5ccc(C#N)c(C(F)(F)F)c5)C(=O)C4(C)C)cc3)cc2)C(C)(C)C)cc1,72.3%
5,CC(C)CCN1c2nc(Nc3cc(F)c(O)c(F)c3)ncc2N(C)C(=O)C1C (stereo not drawn),-32.3%
6,CCCCCCCCCCCC1=C(O)C(=O)C=C(O)C1=O [embelin],-6.94%
7,Nc1ccc(S(=O)(=O)Nc2ncccn2)cc1,-9.24%
8,C=C1/C(=C/C=C2\CCC[C@]3(C)[C@@H]([C@H](C)/C=C/[C@@H](C)C(C)C)CC[C@@H]23)C[C@@H](O)C[C@@H]1O [Doxercalciferol (Hectorol)],1.09%
9,Cc1nc(-c2cccnc2)sc1C(=O)Nc1ccccc1-c1cn2c(CN3CCOCC3)csc2n1,-2.87%
10,C=C1C(=O)O[C@@H]2[C@H]3O[C@]3(C)CC/C=C(\C)CC[C@@H]12 [parthenolide-(alternate-stereo)],-34.4%
11,O=C1Nc2ccc(I)cc2/C1=C/c1cc(Br)c(O)c(Br)c1,4.46%
12,CC(C)n1nc(-c2ccc3oc(N)nc3c2)c2c(N)ncnc21,-33.3%
13,Oc1cc(O)c2cc(O)c(-c3cc(O)c(O)c(O)c3)[o+]c2c1 [delphinidin],-7.27%
14,COc1ncnc(NS(=O)(=O)c2ccc(N)cc2)c1OC,-8.08%
15,O=C(N/N=C/c1ccccc1O)c1ccccc1O,0.05%
16,C=C(NNC(=S)NNC(=S)Nc1ccccc1Cl)c1ccccn1,-34.8%
17,O=S(=O)(O)CCSSCCS(=O)(=O)O,-2.36%
18,CC(C)[C@@H]1CC[C@@H](C)C[C@@H]1P(=O)(c1ccccc1)c1ccccc1,3.21%
19,O=C1Nc2cc(Br)ccc2/C1=C1/Nc2ccccc2/C1=N\O [3-inhibitor],-10.1%

# Source: the supplement of paper PMC12340641
